From PubChem BioAssay (NCATS) come the findings set out here.

Test [1] in a line: qHTS assay for small molecule antagonists of peroxisome proliferator-activated receptor delta signaling (AID 588535; active means well fitted inhibition curve with a large enough effect in the signal ratio, with a control signal flat, not every such curve was filed as active; the % refers to the signal ratio;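 on max response: cells co-treated with a PPAR-delta agonist as stimulator during compound exposure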). The settings on record: HEK293T PPARd-UAS-bla, beta-lactamase FRET ratio, 18 h; 460 nm channel. In short, it runs like this: (§1)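 Reporter: UAS-bla under PPAR-delta response element, HEK293T host. Medium: 2% charcoal/dextran FBS. Dosing: titration, 18 hrs, 37 C. Detection: CCF4, 2 hrs RT, 405 ex/460 and 530 em.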

For test [2], the target named is Peroxisome proliferator-activated receptor delta (Homo sapiens) (UniProt Q03181). Described as above. In short, it runs like this: as §1
The target in test [3] is Peroxisome proliferator-activated receptor gamma (Homo sapiens) (UniProt P37231). In words: qHTS assay for small molecule agonists of peroxisome proliferator-activated receptor gamma signaling (AID 588536; active means well fitted curve in the direction sought with a large enough effect in the signal ratio, with a control signal flat, not every such curve was filed as active; the % refers to the signal ratio;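 further: 0% = DMSO basal wells and 100% = rosiglitazone at 2 µM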). In short, it runs like this: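 HEK293 UAS-bla reporter line, 1% charcoal/dextran FBS; titration, 16 h, 37 C; CCF4 loading 2 h RT; fluorescence 460/530 nm. Normalized to rosiglitazone 2 uM = 100%, DMSO = 0%.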

Test [4] deals with Vitamin D3 receptor (Homo sapiens) (UniProt P11473). In words: qHTS assay for small molecule antagonists of vitamin D receptor signaling (AID 588541).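 Further: receptor activated by calcitriol during compound treatment; series mostly up to about 77 µM; on the % scale 0 is the no-effect control and ±100 the full control effect.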 In short, it runs like this:
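VDR-UAS-bla HEK293T cells (2000/well, 2% charcoal-stripped FBS) were treated with titrated compounds plus 1-alpha,25-dihydroxyvitamin D3 (50 nM or 3 nM final) for 16 h at 37 C. CCF4 beta-lactamase fluorescence was read; Hill fits gave IC50.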

The nature of test [5]: qHTS assay for small molecule agonists of retinoid X receptor alpha signaling (AID 588544).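 On activation: 0% = DMSO basal wells and 100% = reference agonist.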 Particulars: HEK293T RXRa-UAS-bla, beta-lactamase reporter, 18 h; 530 nm emission.
Test [6] addresses Retinoic acid receptor RXR-alpha (Homo sapiens) (UniProt P19793). The description is as above.
Test [7] deals with Thyroid hormone receptor beta (Homo sapiens) (UniProt P10828). In words: qHTS assay for small molecule agonists of thyroid hormone receptor beta signaling (AID 588545).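 Further: 0% = DMSO only and 100% = 10 nM T3.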 In short, it runs like this: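 Efficacy and EC50 values derive from Hill fits of qHTS titration data, normalized to 10 nM T3 and DMSO-only wells. HEK 293 reporter cells were stimulated for 18 hrs at 37 C, with beta-lactamase activity measured by CCF4 fluorescence.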

A short description of test [8]: qHTS assay for small molecule antagonists of retinoid X receptor alpha signaling (AID 588546; active means well fitted inhibition curve with a large enough effect in the signal ratio, with a control signal flat, not every such curve was filed as active; the % refers to the signal ratio;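 further: cells stimulated with 9-cis-retinoic acid as agonist; on the % scale 0 is the no-effect control and ±100 the full control effect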). Particulars: HEK293T RXRa-UAS-bla, beta-lactamase ratio, antagonist mode; measured here: W530 green channel, cytotoxicity proxy. In short, it runs like this: (§2)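 Beta-lactamase reporter inhibition, read as CCF4 fluorescence ratio (ex 405, em 460/530 nm) after 2 h at RT. HEK293T UAS-bla cells, 2500/well, were stimulated with 9-cis-RA at 500 or 100 nM final alongside test compound for 18 h at 37 C.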

In test [9] the target is Retinoic acid receptor RXR-alpha (Homo sapiens) (UniProt P19793). The description is as above. The settings on record: HEK293T RXRa-UAS-bla, beta-lactamase ratio, antagonist mode. In short, it runs like this:
as §2

In test [10] the target is Voltage-gated inwardly rectifying potassium channel KCNH2 (Homo sapiens) (UniProt Q12809). In words: qHTS Assay for Small Molecule Inhibitors of the Human hERG Channel Activity (AID 588834; active means well fitted inhibition curve with a large enough effect;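 further: top concentration of the series differs between compounds; on the % scale 0 is the no-effect control and ±100 the full control effect; lower thallium flux fluorescence means stronger hERG block; nearly all actives have a fitted effect of over 50% in size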). In short, it runs like this:
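Blockade is seen as reduced FluxOR thallium-flux fluorescence in U2OS cells expressing hERG from a BacMam construct, in Opti-MEM with 2% FCS. Concentration-response data fitted to the Hill equation for AC50.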

Test [11] can be described thus: qHTS assay for small molecule agonists of the antioxidant response element (ARE) signaling pathway (AID 651741; active means well fitted activation curve with a large enough effect in the signal ratio; the % refers to the signal ratio; further: potency means the concentration at half of the fitted maximal effect; on activation: % of control where 0% means no effect). In short, it runs like this:
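Compounds in DMSO are pinned onto HepG2 ARE-bla cells (2,000/well) that were preincubated 5 h; plates stay 16 h at 37 C, then beta-lactamase activity is detected with LiveBLAzer B/G substrate by fluorescence.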

The nature of test [12]: qHTS assay for small molecule activators of the p53 signaling pathway (AID 651743; active means well fitted activation curve with a large enough effect in the signal ratio, not every such curve was filed as active; the % refers to the signal ratio; further: series mostly up to about 92 µM; % of control where 0% means no effect). Particulars: HCT-116 p53RE-bla, beta-lactamase FRET ratio, 16 h; stronger effect = higher value. In short, it runs like this:
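Cell-based beta-lactamase reporter (p53 response elements, HCT-116 background). After a 5-hour preincubation, cells received compound for 16 hours at 37 C; substrate development ran 2 hours at room temperature.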

In test [13] the target is Vitamin D3 receptor (Homo sapiens) (UniProt P11473). Nature of the test: qHTS assay for small molecule agonists of vitamin D receptor signaling (AID 588543).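 Further: 0% = DMSO basal and 100% = reference agonist control.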 In short, it runs like this:
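Measured: β-lactamase reporter activity (CCF4, 405 nm excitation, 460/530 nm emission) in HEK293T VDR-UAS-bla cells after 16 h compound exposure at 37 °C. Normalization against 50 nM 1α,25-dihydroxyvitamin D3 and DMSO; Hill-fit EC50.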

Test [14] concerns the target Thyroid hormone receptor beta (Homo sapiens) (UniProt P10828). In words: qHTS assay for small molecule antagonists of thyroid hormone receptor beta signaling (AID 588547; active means well fitted inhibition curve with a large enough effect in the signal ratio, with a control signal flat, not every such curve was filed as active; the % refers to the signal ratio;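 further: cells stimulated with 0.4 nM T3 agonist during compound exposure; series mostly up to about 77 µM; on the % scale 0 is the no-effect control and ±100 the full control effect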). The settings on record: TR-UAS-bla HEK293, beta-lactamase ratio, antagonist mode, 18 h. In short, it runs like this: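 TR-UAS-bla GripTite HEK293 cells in 2% charcoal/dextran FBS medium were preincubated 4 h at 37 C, given compound (0.59 nM to 92 uM) plus 0.4 nM T3 (final) for 18 h, then CCF4 for 2 h at RT; Hill fit gave IC50.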

The nature of test [15]: qHTS assay for small molecule activators of the nuclear factor-kappa B (NF-kB) signaling pathway (AID 651749; active means well fitted activation curve with a large enough effect in the signal ratio; the % refers to the signal ratio; further: series mostly up to about 77 µM; % of control where 0% means no effect). The settings on record: NF-kB-bla ME-180 cells, beta-lactamase FRET ratio, 16 h; stronger effect = higher value. In short, it runs like this:
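Screening used 2,000 ME-180 reporter cells per well exposed to pinned compound (23 nL) or DMSO; after 16 hr at 37C, beta-lactamase expression under NF-kB control was assessed through FRET.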

Test [16] addresses Peroxisome proliferator-activated receptor gamma (Homo sapiens) (UniProt P37231). Nature of the test: qHTS assay for small molecule antagonists of peroxisome proliferator-activated receptor gamma signaling (AID 588537; active means well fitted inhibition curve with a large enough effect in the signal ratio, with a control signal flat, not every such curve was filed as active; the % refers to the signal ratio;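 further: reporter cells co-stimulated with 50 nM rosiglitazone agonist during compound treatment; % of control where 0% means no effect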). In short, it runs like this: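 We seeded GeneBLAzer HEK293 reporter cells at 3000 per well, allowed 6-6.5 h attachment at 37 C, then co-treated with test compound titrations and 50 nM rosiglitazone overnight (16 h). Inhibition was quantified from 460/530 nm emission ratios.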

Where “and” joins values, the source holds several entries; their conditions need not be identical. Equal entries are not always repeated. Records with an inconclusive call do not appear. Calls of active or inactive are those of the source. Unless noted, the call rests on the fitted dose curve.

Chain of Peroxisome proliferator-activated receptor delta (Homo sapiens) (Q03181 whole entry, looked up): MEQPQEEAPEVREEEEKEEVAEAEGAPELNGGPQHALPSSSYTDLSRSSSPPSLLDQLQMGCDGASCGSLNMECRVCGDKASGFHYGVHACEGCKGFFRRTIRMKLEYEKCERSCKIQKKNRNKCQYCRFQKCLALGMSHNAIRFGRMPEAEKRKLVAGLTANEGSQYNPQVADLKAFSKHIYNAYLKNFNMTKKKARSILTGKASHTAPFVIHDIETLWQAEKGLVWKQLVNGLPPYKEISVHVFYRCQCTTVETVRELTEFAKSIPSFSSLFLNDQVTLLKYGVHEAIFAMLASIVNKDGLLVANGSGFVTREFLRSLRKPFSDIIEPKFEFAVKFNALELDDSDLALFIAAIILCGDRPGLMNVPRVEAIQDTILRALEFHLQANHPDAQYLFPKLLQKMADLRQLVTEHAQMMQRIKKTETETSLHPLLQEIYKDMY
Chain of Vitamin D3 receptor (Homo sapiens) (P11473 whole entry, looked up): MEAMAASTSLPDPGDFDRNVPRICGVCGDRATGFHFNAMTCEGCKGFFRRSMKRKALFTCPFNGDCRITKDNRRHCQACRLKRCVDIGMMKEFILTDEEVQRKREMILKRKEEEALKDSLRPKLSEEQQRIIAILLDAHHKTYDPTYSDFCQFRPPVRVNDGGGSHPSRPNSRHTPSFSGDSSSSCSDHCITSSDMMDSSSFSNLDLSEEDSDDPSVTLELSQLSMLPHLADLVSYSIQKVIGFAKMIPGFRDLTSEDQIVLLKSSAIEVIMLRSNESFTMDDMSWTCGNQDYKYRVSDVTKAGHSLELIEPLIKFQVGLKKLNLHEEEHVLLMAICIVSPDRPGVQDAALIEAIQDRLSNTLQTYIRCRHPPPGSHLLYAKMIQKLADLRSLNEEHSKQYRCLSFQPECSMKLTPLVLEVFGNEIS
Chain of Voltage-gated inwardly rectifying potassium channel KCNH2 (Homo sapiens) (Q12809 whole entry, looked up): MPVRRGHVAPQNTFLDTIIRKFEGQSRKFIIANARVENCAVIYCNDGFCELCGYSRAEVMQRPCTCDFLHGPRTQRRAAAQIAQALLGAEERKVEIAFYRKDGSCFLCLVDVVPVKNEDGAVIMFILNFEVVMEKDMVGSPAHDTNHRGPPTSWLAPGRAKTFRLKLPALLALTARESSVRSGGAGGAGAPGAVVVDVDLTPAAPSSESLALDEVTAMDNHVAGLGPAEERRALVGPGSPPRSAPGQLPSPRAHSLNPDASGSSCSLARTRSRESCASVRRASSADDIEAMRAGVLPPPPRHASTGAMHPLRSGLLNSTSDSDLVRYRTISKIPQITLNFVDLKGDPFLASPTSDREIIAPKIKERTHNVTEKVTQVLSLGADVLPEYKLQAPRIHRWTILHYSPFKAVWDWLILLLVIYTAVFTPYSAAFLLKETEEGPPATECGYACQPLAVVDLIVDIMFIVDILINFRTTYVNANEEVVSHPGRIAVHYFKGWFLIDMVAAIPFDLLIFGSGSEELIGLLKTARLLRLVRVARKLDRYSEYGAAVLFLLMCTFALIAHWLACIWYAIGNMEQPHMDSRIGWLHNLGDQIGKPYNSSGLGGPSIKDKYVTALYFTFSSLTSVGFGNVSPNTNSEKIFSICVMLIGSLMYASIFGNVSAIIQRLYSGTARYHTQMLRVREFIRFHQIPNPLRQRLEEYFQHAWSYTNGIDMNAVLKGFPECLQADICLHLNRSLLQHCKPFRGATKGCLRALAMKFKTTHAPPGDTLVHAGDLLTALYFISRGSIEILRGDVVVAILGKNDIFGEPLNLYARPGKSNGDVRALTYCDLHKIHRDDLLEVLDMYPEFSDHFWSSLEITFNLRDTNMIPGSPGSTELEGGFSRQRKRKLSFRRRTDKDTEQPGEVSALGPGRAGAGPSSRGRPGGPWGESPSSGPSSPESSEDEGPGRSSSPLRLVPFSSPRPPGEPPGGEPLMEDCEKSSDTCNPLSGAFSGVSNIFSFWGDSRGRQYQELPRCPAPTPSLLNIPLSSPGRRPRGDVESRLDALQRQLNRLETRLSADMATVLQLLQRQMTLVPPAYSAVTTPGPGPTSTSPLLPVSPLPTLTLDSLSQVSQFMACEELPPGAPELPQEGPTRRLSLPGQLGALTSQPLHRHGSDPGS
Chain of Peroxisome proliferator-activated receptor gamma (Homo sapiens) (P37231 whole entry, looked up): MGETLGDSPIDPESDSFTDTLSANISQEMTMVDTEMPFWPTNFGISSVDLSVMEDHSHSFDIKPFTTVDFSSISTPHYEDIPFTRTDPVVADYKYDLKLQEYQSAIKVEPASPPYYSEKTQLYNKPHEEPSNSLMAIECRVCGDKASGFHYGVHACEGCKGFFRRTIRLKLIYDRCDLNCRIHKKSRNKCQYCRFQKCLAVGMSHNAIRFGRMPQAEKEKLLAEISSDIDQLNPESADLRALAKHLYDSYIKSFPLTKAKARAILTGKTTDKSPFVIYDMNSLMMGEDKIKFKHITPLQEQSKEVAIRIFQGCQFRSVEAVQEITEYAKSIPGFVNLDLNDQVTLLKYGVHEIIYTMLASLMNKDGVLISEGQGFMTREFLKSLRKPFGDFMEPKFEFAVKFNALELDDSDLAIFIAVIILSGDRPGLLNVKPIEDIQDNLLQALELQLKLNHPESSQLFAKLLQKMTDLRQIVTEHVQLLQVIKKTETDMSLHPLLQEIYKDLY
Chain of Thyroid hormone receptor beta (Homo sapiens) (P10828 whole entry, looked up): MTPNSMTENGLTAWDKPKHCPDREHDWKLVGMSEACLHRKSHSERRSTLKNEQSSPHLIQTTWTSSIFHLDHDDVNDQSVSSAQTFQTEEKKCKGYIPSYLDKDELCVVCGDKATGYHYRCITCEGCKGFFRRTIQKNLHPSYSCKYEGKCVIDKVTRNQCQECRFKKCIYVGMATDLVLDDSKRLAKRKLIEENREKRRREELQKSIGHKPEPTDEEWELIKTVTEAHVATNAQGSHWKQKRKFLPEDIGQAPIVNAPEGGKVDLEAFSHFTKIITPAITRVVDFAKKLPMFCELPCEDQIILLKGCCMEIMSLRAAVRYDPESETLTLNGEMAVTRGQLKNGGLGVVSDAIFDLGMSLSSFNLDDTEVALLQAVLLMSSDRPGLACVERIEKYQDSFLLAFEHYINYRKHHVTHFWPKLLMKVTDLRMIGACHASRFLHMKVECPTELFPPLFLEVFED
Chain of Retinoic acid receptor RXR-alpha (Homo sapiens) (P19793 whole entry, looked up): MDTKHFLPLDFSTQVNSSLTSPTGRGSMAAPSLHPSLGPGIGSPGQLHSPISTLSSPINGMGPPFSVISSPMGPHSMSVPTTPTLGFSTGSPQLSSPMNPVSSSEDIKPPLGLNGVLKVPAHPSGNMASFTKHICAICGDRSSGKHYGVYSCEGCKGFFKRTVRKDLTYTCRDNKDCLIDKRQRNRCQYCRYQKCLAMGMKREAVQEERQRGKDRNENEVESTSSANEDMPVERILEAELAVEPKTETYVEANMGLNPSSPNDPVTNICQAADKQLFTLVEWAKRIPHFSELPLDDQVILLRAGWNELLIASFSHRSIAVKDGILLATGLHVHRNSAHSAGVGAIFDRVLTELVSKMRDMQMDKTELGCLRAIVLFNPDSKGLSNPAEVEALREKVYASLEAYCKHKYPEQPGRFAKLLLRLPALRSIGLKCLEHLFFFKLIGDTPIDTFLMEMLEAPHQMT

`CCCCCNCCCCC`: the max response in [1] is -18.6%; in test [5], 1.44% and -10.1%; in test [8] it was -1.51% and -1.45%; in test [9] it was 4.32% (inactive) and 13.3% (inactive). Besides, the Potency entry in [2], in [10] and in test [11] was “inactive” in each case. Further, the call in [3], in [4], in [6] and in [7] was inactive. Also, the activation in [12] was -2.16% (inactive) and -1.29% (inactive).
Take `CC(C)(C)OCC1CO1` (configuration not stated): the compound was classed as inactive in [3], in test [4], in test [13], in test [6] and in test [7]. The max response in [5] was -14.1%; in [8] it was -6.46%. Also, in test [14], the activity change % (negative = inhibition) is 13.4% (inactive). Besides, in test [10], the Potency result was “inactive”. The results for the activation in test [12] and in test [15] were 0.176% (inactive) and 0.44% (inactive), respectively.
`O=C(O)CNC(=O)c1ccc(CO)o1`: the figures for the max response in [1], in [5] and in test [8] were 35.1%, -18.2% and 2.84%, respectively. The Potency entry in test [2], in test [10] and in test [11] was “inactive” throughout. For the same compound, the compound was called inactive in test [3], in test [16] and in test [6]. In addition, in [14], the activity change % (negative = inhibition) is -8.36% (inactive). In addition, the values for the activation in [12] and in [15] were -3.47% (inactive) and 0.936% (inactive), respectively.
Regarding `C/C=C(/C)C#N`, the max response is 26.2% in test [1], -23.6% in test [5], 0.293% in test [8] and 32% (inactive) in [9]. For the same compound, the Potency entry in test [2], in test [10] and in test [11] was “inactive” throughout. In addition, the call in test [3], in test [4] and in test [6] was inactive. Further, the activation is -0.853% (inactive) in [12] and -0.053% (inactive) in [15].
For the compound `Cc1cccc2cccnc12`, the max response was -4.69% in test [1] and -2.92% in test [5]. Further, the Potency entry in [2] and in test [10] was “inactive” throughout. The compound was called inactive in test [3], in [16], in [4], in test [6] and in test [7]. In [14], the activity change % (negative = inhibition) was -0.45% (inactive). Moreover, in test [12], the activation was -4.27% (inactive).
`C=C(C)C(=O)OCC(C)C`: the max response in test [1] was -19.3%; in [5], -16.8%; in [8], -5.76%; in test [9], -6.82% (inactive). The Potency result in test [2] and in [10] was “inactive” in each case. Further, the result in [3], in test [4], in [13], in test [6] and in test [7] was inactive. Besides, the activity change % (negative = inhibition) in [14] was 1.27% (inactive). The activation is -1.84% (inactive) in [12] and 1.27% (inactive) in test [15].
For the compound `C[C@@H]1CC2(OC3C[C@@]4(C)C5=CC[C@H]6C(C)(C)C(O[C@@H]7OC[C@@H](O)[C@H](O)[C@H]7O)CC[C@@]67C[C@@]57CC[C@]4(C)C31)OC(O)C1(C)OC21` (some centres not stated), the compound was called inactive in test [4] and in test [7]. Also, the Potency entry in test [10] was “inactive”. The Potency in [11] is 75 µM (active). The activation is -4.93% (inactive) in test [12] and -1.92% (inactive) in test [15].
Consider `Cc1ccc(C(C)(C)C)cc1`, for which the max response in test [1] is -8.71%; in test [5] it was -4.76%; in [8] it was -11.6%; in [9] it was 4.12% (inactive). Moreover, the Potency entry in [2], in test [10] and in test [11] was “inactive” throughout. The compound was called inactive in test [3], in [4], in test [13], in test [6] and in test [7]. Moreover, the activity change % (negative = inhibition) in [14] was 14% (inactive). In addition, the activation in test [12] is -7.08% (inactive).
As for `Cc1cccc2ccccc12`, the outcome in [3], in test [16], in test [13], in test [6] and in test [7] was inactive. The max response in test [5] was -13.1%; in [8], -10.1%; in [9], 0.915% (inactive). Besides, in [14], the activity change % (negative = inhibition) was 12.2% (inactive). Also, the Potency entry in [10] and in test [11] was “inactive” each time. For the same compound, the activation in test [12] was -1.93% (inactive); in [15], -1.12% (inactive).
As for `Cc1cccc(C)c1O`, the values for the max response in test [1], in [5] and in test [8] were -20.4%, -16.7% and 3.79%, respectively. Moreover, the Potency entry in [2] and in test [10] was “inactive” throughout. Moreover, the outcome in test [3], in test [16], in [4], in test [6] and in test [7] was inactive. The activation in test [12] was -0.5% (inactive); in test [15], -0.357% (inactive).
